Consider 34 molecules from PubChem BioAssay (NCATS).

The nature of test [1]: Dual reporter qHTS for agonist of Pregnane X Receptor (hPXR) against the NCATS DSHEA and TCM libraries: Fluorescence readout (AID 1920058). Note: 0% is about no effect. A digest of the protocol:
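In this qHTS counter-read, reporter-bearing HepG2 cells in charcoal-stripped serum received substances for approximately 24 h before viability was assessed fluorometrically with CellTiter-Fluor.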

For test [2], the target named is Nuclear receptor subfamily 1 group I member 2 (Homo sapiens) (UniProt O75469). As to the kind of experiment: Dual reporter qHTS for agonist of Pregnane X Receptor (hPXR) against the NCATS DSHEA and TCM libraries: Luminescence readout (AID 1920059). Note: 0% is about no effect. An excerpt:
(§1) Assay Development and Screening Technology Laboratory (ADST)
(§2) National Center for Advancing Translational Sciences (NCATS), Rockville, MD
(§3) National Institute of Health (NIH), Bethesda, Maryland
(§4) Dietary Supplements and Natural Products have minor oversight of their safety and efficacy. We assembled a collection of Dietary Supplements and Natural Products (DSNP) as well as Traditional Chinese Medicinal (TCM) Plant extracts, which were screened against an in vitro panel of assays, including a liver cytochrome p450 enzyme panel, CAR/PXR signaling pathways, and P-gp transporter assays, to assess their activity. This pipeline facilitated the interrogation of Natural Product-Drug Interaction (NaPDI) through prominent metabolizing pathways. In addition, we compared the activity profiles of the DSNP/TCM substances with those of an approved drug collection. […] Overall, we highlight four significant bioactivity profiles (measured by p-values) as examples of this prediction. […] To profile potential P-gp activity, a differential cell viability was measured against two cell lines: a parental KB-3-1 human cervical adenocarcinoma cell line and the drug-resistant subline KB-8-5-11 that overexpresses P-gp. […]
(§5) 8; Read; Fluorescence; ViewLux plate reader. […]
(§6) 11; Read; Luminescence; ViewLux plate reader. […]
(In general: In qHTS, concentration-response curves come from the screen itself.)

Test [3] has the same target. As to the kind of experiment: Dual reporter qHTS for antagonist of Pregnane X Receptor (hPXR) against the NCATS DSHEA and TCM libraries: Luminescence Readout (AID 1920060).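 Note: HepG2 cells carrying hPXR luciferase reporter stimulated with rifampicin at 2 µM; 0% is about no effect.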 The procedure, abridged: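 HepG2 hPXR-Luc, 2000 cells/well, charcoal-stripped FBS medium; 5 h attach; RIF 2 uM final; 24 h 37C/5% CO2; CellTiter-Fluor 1 h, fluor 405/540; ONE-Glo 30 min RT, lum.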

Test [4] is described as follows: Dual reporter qHTS for antagonist of Pregnane X Receptor (hPXR) against the NCATS DSHEA and TCM libraries: Fluorescence Readout (AID 1920061). Note: 0% is about no effect.
Excerpt: as §1, §2, §3, §4, §5, §6

Test [5] in a line: qHTS drug screen for cell cycle checkpoint inhibitors in PARPi-resistant BRCA-mutant ovarian cancer cell lines. (AID 1963452; calls by dose curve). Particulars: PEO1/OlaR viability, CellTiter-Glo luminescence, 96 h, stronger effect = lower value. The procedure, abridged: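 PEO1, PEO4 and PEO1/OlaR ovarian cancer cells, 600 per well, exposed 96 h at 37C to a dilution series. Viability read by CellTiter-Glo luminescence, normalized to DMSO and empty wells; activity summarized as Z-AUC.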

The next test has as its system 7G8. Briefly: qHTS profiling for inhibitors of Plasmodium falciparum proliferation (AID 504749).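 For activity, negative = inhibition: 0% = DMSO vehicle and full inhibition = artemisinin control.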 Note: nearly all actives have a fitted effect of over 60% in size. Note: potency is the fitted concentration of half-maximal effect. Particulars: P. falciparum in erythrocytes, SYBR Green DNA, 72 h; series mostly up to 28.7 µM. The procedure, abridged:
(§7)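 Fluorescence of SYBR Green-bound parasite DNA, read at 485/535 nm, served as the growth measure. Infected erythrocytes were cultured with compound 72 h; artemisinin (0.29 uM) and DMSO wells defined the normalization range.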

For another test, the system named is AA1029. The description is as above. Particulars: P. falciparum in erythrocytes, SYBR Green DNA, 72 h; series mostly up to 28.7 µM. A digest of the protocol:
as §7

The next test deals with AS120. The test is described as above. Particulars: P. falciparum in erythrocytes, SYBR Green DNA, 72 h; series mostly up to 28.7 µM. The procedure, abridged:
as §7

Test in test [6]: as above
Particulars: P. falciparum in erythrocytes, SYBR Green DNA, 72 h; for activity, negative = inhibition: at 28.7 µM (top of the series). A digest of the protocol: as §7

The subject of a further test is 3D7. Described as above. Particulars: P. falciparum in erythrocytes, SYBR Green DNA, 72 h; series mostly up to 28.7 µM. The procedure, abridged: as §7
Setting [7] is: measured here: PEO1 parental Z-AUC.

Records with an inconclusive call do not appear. Active and inactive are the calls of the source. Unless noted, calls come from the whole dose curve; as a rule, active = well fitted curve in the direction sought with a large enough effect; inconclusive = small, poorly fitted or top-dose-only effect, or another doubt; inactive = no such curve, though single readings can be large; an effect the other way counts as inactive or inconclusive.

Chain of Nuclear receptor subfamily 1 group I member 2 (Homo sapiens) (O75469 whole entry, looked up): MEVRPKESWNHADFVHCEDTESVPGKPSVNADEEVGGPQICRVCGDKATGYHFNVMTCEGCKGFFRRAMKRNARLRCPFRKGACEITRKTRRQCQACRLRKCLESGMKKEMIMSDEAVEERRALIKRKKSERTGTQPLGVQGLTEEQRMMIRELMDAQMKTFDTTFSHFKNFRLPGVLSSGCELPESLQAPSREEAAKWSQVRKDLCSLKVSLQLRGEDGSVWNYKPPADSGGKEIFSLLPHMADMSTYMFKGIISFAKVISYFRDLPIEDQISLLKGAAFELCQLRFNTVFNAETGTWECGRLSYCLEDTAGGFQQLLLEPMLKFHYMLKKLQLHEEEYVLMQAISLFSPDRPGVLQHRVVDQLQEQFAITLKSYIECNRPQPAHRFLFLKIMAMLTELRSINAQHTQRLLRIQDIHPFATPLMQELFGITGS

Consider `O=C(O)CCCC[C@@H]1SC[C@@H]2NC(=O)N[C@@H]21`, for which the molecule was called inactive in test [1], in test [2], in test [3] and in test [4].
For the molecule `CCN(CC)CCOc1ccc(/C(=C(\Cl)c2ccccc2)c2ccccc2)cc1`, the Z-AUC is -0.751 (inactive) in test [5], -0.39 in test [5] (setting [7]) and -0.613 in test [5] (measured here: PEO4 Z-AUC).
The corresponding values for `O=C(Nc1ccc(S(=O)(=O)N2CCOCC2)cc1)c1cc(Cl)ccc1NS(=O)(=O)c1ccc(Cl)s1` are 1.19 (inactive), 0.998 and 1.36.
With `Nc1ccc2cc3ccc(N)cc3nc2c1`, in the test on 7G8, the Potency was 2.24 µM (active).
On to `CCC1=C[C@@H]2CN(C1)Cc1c([nH]c3ccccc13)[C@@](C(=O)OC)(c1cc3c(cc1OC)N(C)[C@H]1[C@@](O)(C(=O)OC)[C@H](OC(C)=O)[C@]4(CC)C=CCN5CC[C@]31[C@@H]54)C2`, for which the figures for the Z-AUC in test [5], in test [5] (setting [7]) and in test [5] (measured here: PEO4 Z-AUC) were -1.05 (inactive), -1.03 and -1.04, respectively.
In the same order, the values of `C[C@H]1C[C@H]2[C@@H]3CCC4=CC(=O)C=C[C@]4(C)[C@H]3C(=O)C[C@]2(C)[C@@]1(O)C(=O)CO` are 1.47 (inactive), 0.72 and 0.786.
For `CCCCCCOC(=O)NC(=N)c1ccc(NCc2nc3cc(C(=O)N(CCC(=O)OCC)c4ccccn4)ccc3n2C)cc1`, the Z-AUC was 1.19 (inactive) in [5], 0.495 in test [5] (setting [7]) and 0.615 in [5] (measured here: PEO4 Z-AUC).
As for `O=C1NC(=O)/C(=C/c2ccc3c(c2)OC(F)(F)O3)S1`, the Z-AUC in [5] was -0.958 (inactive); in [5] (setting [7]), -0.173; in [5] (measured here: PEO4 Z-AUC), -0.926.
Turning to `C[N+](C)(C)CCO`, the call in [1], in test [2], in [3] and in test [4] was inactive.
For `C[C@H]1C[C@@H]2[C@H]([C@@H](O)C[C@@]3(C)[C@H]2CC[C@]3(O)C(=O)CO)[C@@]2(C)C=CC(=O)C=C12`, the Z-AUC is -1.46 (inactive) in test [5], -0.672 in test [5] (setting [7]) and -1.34 in test [5] (measured here: PEO4 Z-AUC).
`O=C(O)C(=O)Nc1cccc(-c2nn[nH]n2)c1`: the Z-AUC in [5] is 0.0028 (inactive); in test [5] (setting [7]), 0.552; in test [5] (measured here: PEO4 Z-AUC), 0.459.
As for `CC(NCCC(c1ccccc1)c1ccccc1)c1ccccc1` (stereo unspecified), the Potency with 7G8 is 2.24 µM (active); in the test with AA1029, 12.6 µM (active); in the test on AS120 it was 11.2 µM (active).
As to `CCCCCCCCCCCCCCCC[n+]1ccccc1`, the Potency was 6.31 µM (active) in [6] (parasite line A); 6.31 µM (active) in [6] (parasite line B); 4.47 µM (active) in the test with 3D7; 5.01 µM (active) in the test with 7G8; 5.01 µM (active) in the test with AA1029; 7.94 µM (active) in the test with AS120.
In the case of `CCOC(=O)O[C@]1(C(=O)OCCl)CC[C@H]2[C@@H]3CCC4=CC(=O)C=C[C@]4(C)[C@H]3[C@@H](O)C[C@@]21C`, the Z-AUC in test [5] was 1.04 (inactive); in [5] (setting [7]), 0.868; in [5] (measured here: PEO4 Z-AUC), 1.23.
Regarding `CC1c2ccccc2CN1NC(=O)c1ccc(Cl)c(S(N)(=O)=O)c1` (stereo unspecified), the Z-AUC in [5] is 1.28 (inactive); in test [5] (setting [7]), 0.911; in [5] (measured here: PEO4 Z-AUC), 0.911.
With `O=[N+]([O-])c1ccc(-c2nc(-c3ccc(F)cc3)c(-c3ccncc3)[nH]2)cc1`, the Z-AUC in test [5] is 1.31 (inactive); in test [5] (setting [7]), 0.274; in test [5] (measured here: PEO4 Z-AUC) it was 0.382.
The corresponding values for `CNC[C@H](O)[C@@H](O)[C@H](O)[C@H](O)CO` are -0.453 (inactive), -0.0353 and 0.238.
On to `CCCCCCCCCCCCCC[N+](C)(C)C`, for which the Potency is 5.01 µM (active) in test [6] (parasite line A); 7.08 µM (active) in [6] (parasite line B); 3.98 µM (active) with 3D7; 2.24 µM (active) in the test with 7G8; 4.47 µM (active) in the test with AA1029; 5.62 µM (active) in the test on AS120.
As for `Nc1c2ccccc2nc2ccccc12`, the Potency was 7.94 µM (active) in [6] (parasite line A); 11.2 µM (active) in [6] (parasite line B); 3.16 µM (active) with 7G8; 7.08 µM (active) in the test with AA1029; 12.6 µM (active) in the test with AS120.
As to `O=C(Nc1ccc(Cl)cc1)Nc1ccc(Cl)c(Cl)c1`, the Potency in [6] (parasite line A) is 3.16 µM (active); in [6] (parasite line B), 3.98 µM (active); with 3D7, 5.01 µM (active); with 7G8 it was 0.501 µM (active); with AA1029, 5.62 µM (active); with AS120 it was 2.24 µM (active).
For the molecule `O=[N+]([O-])c1cncn1CCN1CCOCC1`, the Z-AUC is 1.32 (inactive) in test [5], 1.34 in test [5] (setting [7]) and 1.02 in test [5] (measured here: PEO4 Z-AUC).
As to `CC1(C)O[C@@H]2C[C@H]3[C@@H]4CCC5=CC(=O)C=C[C@]5(C)[C@@]4(F)[C@@H](O)C[C@]3(C)[C@]2(C(=O)CO)O1`, the Z-AUC in test [5] is 0.569 (inactive); in [5] (setting [7]) it was 1.66; in test [5] (measured here: PEO4 Z-AUC) it was 0.813.
Turning to `CCCCCCCCCCCCCCCC[N+](C)(C)Cc1ccccc1`, the Potency in [6] (parasite line A) is 1.26 µM (active); in test [6] (parasite line B), 5.62 µM (active); in the test on 3D7, 3.98 µM (active); with 7G8, 3.16 µM (active); in the test with AA1029, 3.16 µM (active); in the test with AS120, 1 µM (active).
As to `Nc1ncnc2nc[nH]c12`, the activity, negative = inhibition in test [6] (parasite line A) is -12.9% (inactive); in test [6] (parasite line B), -6.26% (inactive). Further, the Potency entry in the test on 3D7, in the test on 7G8, with AA1029 and in the test on AS120 was “inactive” in each case.
With `CC(C)N(CCC(=O)c1ccc2ccccc2c1)Cc1ccccc1`, the results for the Z-AUC in [5], in test [5] (setting [7]) and in test [5] (measured here: PEO4 Z-AUC) were -1.4 (inactive), -0.867 and -0.853, respectively.
On to `CN1CCC(Nc2ncc3ncnc(Nc4ccc(F)c(Cl)c4)c3n2)CC1`, for which the Potency in test [6] (parasite line A) was 8.91 µM (active); in test [6] (parasite line B), 10 µM (active); in the test with 7G8, 2.51 µM (active); in the test on AA1029, 10 µM (active).
In the case of `O=C(O)[C@H](O)[C@@H](O)[C@H](O[C@@H]1O[C@H](CO)[C@H](O)[C@H](O)[C@H]1O)[C@H](O)CO`, the values for the Z-AUC in [5], in [5] (setting [7]) and in [5] (measured here: PEO4 Z-AUC) were 0.899 (inactive), 1.15 and 1.21, respectively.
Regarding `CN1CC(=O)N2[C@H](c3ccc4c(c3)OCO4)c3[nH]c4ccccc4c3C[C@@H]2C1=O`, the Z-AUC is 0.983 (inactive) in test [5], 0.823 in test [5] (setting [7]) and 0.783 in test [5] (measured here: PEO4 Z-AUC).
In the case of `O=[N+]([O-])c1ccc(O)c2ncccc12`, the values for the Z-AUC in test [5], in [5] (setting [7]) and in test [5] (measured here: PEO4 Z-AUC) were -0.66 (inactive), -0.828 and -1.06, respectively. The Potency was 11.2 µM (active) with 3D7, 11.2 µM (active) in the test with 7G8 and 10 µM (active) in the test on AS120.
For the molecule `CC1(C)O[C@@H]2C[C@H]3[C@@H]4C[C@H](F)C5=CC(=O)C=C[C@]5(C)[C@@]4(F)[C@@H](O)C[C@]3(C)[C@]2(C(=O)CO)O1`, the values for the Z-AUC in [5], in test [5] (setting [7]) and in [5] (measured here: PEO4 Z-AUC) were -1.1 (inactive), 0.399 and -0.582, respectively.
For the molecule `O=S(=O)(O)c1ccc2nc(-c3ccccc3)[nH]c2c1`, the results for the activity, negative = inhibition in [6] (parasite line A) and in [6] (parasite line B) were 7.74% (inactive) and 3.12% (inactive), respectively. For the same molecule, the Potency result with 3D7, with 7G8, in the test on AA1029 and in the test on AS120 was “inactive” throughout.
As to `COc1c(C)c2c(c(O)c1C/C=C(\C)CCC(=O)OCCN1CCOCC1)C(=O)OC2`, the Z-AUC in test [5] was 0.671 (inactive); in test [5] (setting [7]), 0.614; in [5] (measured here: PEO4 Z-AUC), 0.906.
For `CN1CCCN=C1/C=C/c1cccs1`, the figures for the Z-AUC in test [5], in test [5] (setting [7]) and in [5] (measured here: PEO4 Z-AUC) were 0.33 (inactive), 0.491 and 0.415, respectively.
Regarding `CN1CCCN(C(c2ccccc2)c2ccc(Cl)cc2)CC1` (stereo unspecified), the Potency is 8.91 µM (active) in the test with 7G8, 7.94 µM (active) in the test with AA1029 and 11.2 µM (active) in the test with AS120.
